Hits are enriched below; roughly 21% of the tested compounds scored in any of these assays.
ELG1 DNA repair: qHTS screen for small molecules that inhibit ELG1-dependent DNA repair in human embryonic kidney (HEK293T) cells expressing luciferase-tagged ELG1 | hit rate 2.3% among 330,000 | Potency, µM (series often up to 46.1 µM), actives largely listed as inhibitors | HEK293T ELG1-luciferase reporter, luminescence, 16 h; DNA damage induced by 5-fluorouridine; note: nearly all actives have a fitted effect of over 55% in size
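DMSO vehicle served as the neutral condition. Each well held 2,000 cells given 5-fluorouridine plus compound; after 16 hr at 37 °C/5% CO2, ONE-Glo was added and luciferase measured 30 min later.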
RORg inh: qHTS for inhibitors of ROR gamma transcriptional activity; Nuclear receptor ROR-gamma (Mus musculus), P51450; Drosophila S2 Gal4-RORgamma UAS-luciferase reporter, 20 h; Potency, µM (series often up to 53.6 µM), most hits filed as inhibitors; hit rate 5.4% among 310,000; AID 2551, 2010; note: nearly all actives have a fitted effect of over 60% in size
Target sequence (P51450 whole entry, looked up, the tested form may be a part): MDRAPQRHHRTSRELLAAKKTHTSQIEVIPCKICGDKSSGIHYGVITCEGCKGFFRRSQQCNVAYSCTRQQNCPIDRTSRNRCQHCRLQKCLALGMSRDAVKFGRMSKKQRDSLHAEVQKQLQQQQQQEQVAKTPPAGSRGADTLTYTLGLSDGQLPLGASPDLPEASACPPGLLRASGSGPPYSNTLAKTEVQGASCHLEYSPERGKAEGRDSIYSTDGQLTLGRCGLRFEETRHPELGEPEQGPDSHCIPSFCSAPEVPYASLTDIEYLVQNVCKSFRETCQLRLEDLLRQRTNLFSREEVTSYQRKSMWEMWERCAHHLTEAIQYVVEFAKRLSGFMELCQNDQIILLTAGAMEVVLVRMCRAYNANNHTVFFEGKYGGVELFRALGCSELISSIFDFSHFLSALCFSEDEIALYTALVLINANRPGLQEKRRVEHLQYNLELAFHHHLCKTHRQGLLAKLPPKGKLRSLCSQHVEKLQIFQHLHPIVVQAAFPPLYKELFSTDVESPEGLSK
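In this cell-based reporter format, copper sulfate (700 uM final) drives Gal4–ROR gamma fusion expression from a metallothionein promoter in Drosophila Schneider cells; compounds preincubated 1 hr, reporter read after 20 hr at ambient temperature.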
IL-1B inflam inh: qHTS for Inhibitors of Inflammasome Signaling: IL-1-beta AlphaLISA Primary Screen | THP-1 LPS/ATP IL-1B secretion, AlphaLISA, 16 h; stronger effect = lower value | activity change, % at 57.5 µM | hit rate 4.7% among 360,000 | AID 743279, 2014; in the data active = activity change below about -50%; inconclusive = mostly about -30% to -49%
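THP-1 cells pretreated 1 hr with compounds (up to 57.5 uM final), then stimulated with LPS (250 ng/mL final) plus ATP (1.25 mM final); secreted IL-1B measured by AlphaLISA after 16 hr, decreased signal indicating inhibition.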
DT40 TDP1 CPT: qHTS for Inhibitors of human tyrosyl-DNA phosphodiesterase 1 (TDP1): qHTS in cells in presence of CPT. chicken DT40 Tdp1-/-;hTDP1 cells + 20 nM CPT, ATP luminescence, 48 h. Potency, µM (titrated, usually from 46.2 µM), usual class: inhibitors. hit rate 12% among 420,000. AID 686979, 2013; note: nearly all actives have a fitted effect of over 55% in size
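Chicken DT40 Tdp1-/- cells complemented with human TDP1, 400 cells/well, exposed to compounds plus 20 nM camptothecin for at least 48 h at 37 C; viability read as ATP content by CellTiter-Glo luminescence.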
TDP1 cell noCPT: qHTS for Inhibitors of human tyrosyl-DNA phosphodiesterase 1 (TDP1): qHTS in cells in absence of CPT; DT40 Tdp1-/- hTDP1 cells, no CPT, ATP luminescence, 48 h; Potency, µM (top dose mostly 46.2 µM), most hits filed as inhibitors; hit rate 15% among 420,000; note: nearly all actives have a fitted effect of over 55% in size
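Camptothecin absent (DMSO only). Human TDP1-complemented DT40 knockout cells, 400 cells/well, 37 °C for minimum 48 hr; ATP measured via CellTiter-Glo, 30 min dark incubation, luminescence.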
Gal4-VP16 FLuc: VP16 counterscreen qHTS for inhibitors of ROR gamma transcriptional activity; Potency, µM (series often up to 53.6 µM), actives largely listed as inhibitors; hit rate 3.5% among 310,000; Drosophila S2 Gal4-VP16 UAS-luciferase, luminescence, 20 h;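 note: Gal4-VP16 expression switched on by copper sulfate through the metallothionein promoter; nearly all actives have a fitted effect of over 50% in size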
Of the large screens only hits and unclear results are named; the others gave an inactive call. Unless noted, calls come from the whole dose curve; as a rule, active = well fitted curve in the direction sought with a large enough effect; inconclusive = small, poorly fitted or top-dose-only effect, or another doubt; inactive = no such curve, though single readings can be large; an effect the other way counts as inactive or inconclusive.

COc1cc2c(cc1O)C[C@H]1NCCc3cc4c(c-2c31)OCO4	ELG1 DNA repair inconclusive, RORg inh 10µM, DT40 TDP1 CPT 18µM, TDP1 cell noCPT 23µM, Gal4-VP16 FLuc inconclusive
Cc1cc(C)cc(OCC(=O)Nc2ccc(Cl)cc2C(=O)c2ccccc2)c1	none (no result: ELG1 DNA repair, RORg inh, IL-1B inflam inh, Gal4-VP16 FLuc)
O=C1C=CC(=O)c2c(O)cccc21	RORg inh inconclusive, DT40 TDP1 CPT inconclusive, TDP1 cell noCPT inconclusive (no result: ELG1 DNA repair, IL-1B inflam inh)
Cc1cc(C(=O)Nc2ccc(CC(=O)O)cc2)c(C)o1	RORg inh 11µM, Gal4-VP16 FLuc inconclusive
Cc1ccc(Cl)cc1N1CCN(C(=O)c2cn(CC(C)C)c(=O)c3c2c2ccccc2n3C)CC1	DT40 TDP1 CPT 6.51µM, TDP1 cell noCPT 4.61µM (no result: ELG1 DNA repair, RORg inh, IL-1B inflam inh, Gal4-VP16 FLuc)
CCN1C(=O)c2ccccc2Sc2ccc(C(=O)N3CCC4(CC3)OCCO4)cc21	DT40 TDP1 CPT inconclusive, TDP1 cell noCPT 13µM
Cc1ccccc1NC(=NCCCN1CC1)Nc1ccccc1C	IL-1B inflam inh inconclusive, DT40 TDP1 CPT 2.1µM, TDP1 cell noCPT 5.2µM (no result: ELG1 DNA repair, RORg inh, Gal4-VP16 FLuc)
CN[C@H](C)CCC=C(C)C	DT40 TDP1 CPT inconclusive, TDP1 cell noCPT inconclusive (no result: ELG1 DNA repair, IL-1B inflam inh)
CO[C@H]1C=C2CCN(C)[C@@H]2[C@@H]2c3cc4c(cc3C(=O)O[C@H]21)OCO4	none (no result: ELG1 DNA repair, IL-1B inflam inh, DT40 TDP1 CPT, TDP1 cell noCPT)
Cc1cccn2c(=O)cc(COc3cccc(NC(=O)COc4ccc(F)cc4)c3)nc12	DT40 TDP1 CPT inconclusive, TDP1 cell noCPT 8.2µM (no result: ELG1 DNA repair, RORg inh, IL-1B inflam inh, Gal4-VP16 FLuc)
COc1cccc(OC)c1C1=NCC(=O)Nc2c1oc1ccc(Br)cc21	ELG1 DNA repair inconclusive, DT40 TDP1 CPT 0.92µM, TDP1 cell noCPT 0.92µM
CCC(=NCc1ccc2c(c1)OCO2)c1c(O)n(C)c(=O)n(C)c1=O	ELG1 DNA repair 15µM, DT40 TDP1 CPT inconclusive, TDP1 cell noCPT 21µM, Gal4-VP16 FLuc inconclusive
CC(=O)c1c(C)n(Cc2ccccc2)c2ccc(O)cc12	ELG1 DNA repair 23.1µM, DT40 TDP1 CPT 16.4µM, TDP1 cell noCPT 18.4µM
CC1(C)C(O)CC(O)[C@]2(C)C1CC(=O)[C@]1(C)C2CC[C@@]2(C)C(c3ccoc3)OC(=O)C3OC321 (stereo partly specified)	DT40 TDP1 CPT inconclusive (no result: ELG1 DNA repair, IL-1B inflam inh)
CN1Cc2ccccc2[C@@H]2c3cccc4[nH]cc(c34)C[C@H]21	RORg inh inconclusive, DT40 TDP1 CPT 5.17µM, TDP1 cell noCPT 5.8µM (no result: ELG1 DNA repair, IL-1B inflam inh)
COc1cccc(C(c2nnnn2-c2c(C)cccc2C)N2CCC(n3c(=O)[nH]c4ccccc43)CC2)c1OC (stereo unspecified)	IL-1B inflam inh -84, DT40 TDP1 CPT 5.8µM, TDP1 cell noCPT 5.8µM (no result: ELG1 DNA repair, RORg inh, Gal4-VP16 FLuc)
CCN[C@]1(c2cccs2)CCCCC1=O	none (no result: ELG1 DNA repair, IL-1B inflam inh, DT40 TDP1 CPT, TDP1 cell noCPT)
Cc1ccc(-c2nc3ccccc3c(=O)n2-c2cccc(O)c2)cc1	DT40 TDP1 CPT 2.31µM, TDP1 cell noCPT 8.2µM
CC(C)S(=O)(=O)N1Cc2ccccc2-n2nncc2C1	none (no result: ELG1 DNA repair, RORg inh, Gal4-VP16 FLuc)
O=C1NC(=O)N(Cc2ccccc2)C(=O)/C1=C/c1cnn(-c2ccccc2)c1	none (no result: IL-1B inflam inh, DT40 TDP1 CPT, TDP1 cell noCPT)
Cn1cc(C(=O)N2CCC3(CC2)OCCO3)c2c3ccccc3n(C)c2c1=O	none
CCN1C[C@]2(C)CC[C@H](OC)[C@]34C5C[C@@H]6CC[C@@](O)(C5C(=O)O6)C(C13)[C@@H](OC(=O)c1ccccc1)C24	none (no result: ELG1 DNA repair, IL-1B inflam inh)
COc1ccc(Sc2cnn(-c3ccccc3)c(=O)c2Cl)cc1	IL-1B inflam inh inconclusive, DT40 TDP1 CPT inconclusive, TDP1 cell noCPT inconclusive
Cc1cccn2c(=O)c3c(nc12)N1CCC(Cc2ccccc2)CC1C1(C3)C(=O)N(C)C(=O)N(C)C1=O (stereo unspecified)	ELG1 DNA repair inconclusive, DT40 TDP1 CPT 18.4µM, TDP1 cell noCPT inconclusive
O=C1NC(=O)C(Cc2ccccc2)(Cc2ccccc2)C(=O)N1Cc1ccccc1	IL-1B inflam inh -53.8, DT40 TDP1 CPT 23.1µM, TDP1 cell noCPT inconclusive (no result: ELG1 DNA repair, RORg inh, Gal4-VP16 FLuc)
